Results taken from PubChem BioAssay (NCI).
The panel holds about 83,000 compounds, 20% with a hit somewhere; the sample as a whole holds those more often.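 Single-concentration screen, 48 h exposure, 96-well plates. Endpoint: percent growth. Below 10 = active.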 Values without a mark were called inactive. Active and inactive are the calls of the source.

Key:
Test in all cases: NCI-60 one-dose screen, 48 h (100 = growth as untreated, 0 = no growth, -100 = all killed)
Conditions in all cases: 10 µM
SK-MEL-2 melanoma = system: SK-MEL-2 melanoma
EKVX NSCLC = system: EKVX NSCLC
SN12C renal = system: SN12C renal
UO-31 renal = system: UO-31 renal
ACHN renal = system: ACHN renal
CAKI-1 renal = system: CAKI-1 renal
A498 renal = system: A498 renal
CCRF-CEM leukemia = system: CCRF-CEM leukemia
MOLT-4 leukemia = system: MOLT-4 leukemia
SR leukemia = system: SR leukemia
RPMI-8226 leukemia = system: RPMI-8226 leukemia
OVCAR-8 ovarian = system: OVCAR-8 ovarian
OVCAR-5 ovarian = system: OVCAR-5 ovarian
OVCAR-4 ovarian = system: OVCAR-4 ovarian
SK-OV-3 ovarian = system: SK-OV-3 ovarian
IGROV1 ovarian = system: IGROV1 ovarian
OVCAR-3 ovarian = system: OVCAR-3 ovarian
HS 578T breast = system: HS 578T breast
NCI/ADR-RES ovarian = system: NCI/ADR-RES ovarian
TK-10 renal = system: TK-10 renal

Structure (SMILES) | growth (SK-MEL-2 melanoma) | growth (EKVX NSCLC) | growth (SN12C renal) | growth (UO-31 renal) | growth (ACHN renal) | growth (CAKI-1 renal) | growth (A498 renal) | growth (CCRF-CEM leukemia) | growth (MOLT-4 leukemia) | growth (SR leukemia) | growth (RPMI-8226 leukemia) | growth (OVCAR-8 ovarian) | growth (OVCAR-5 ovarian) | growth (OVCAR-4 ovarian) | growth (SK-OV-3 ovarian) | growth (IGROV1 ovarian) | growth (OVCAR-3 ovarian) | growth (HS 578T breast) | growth (NCI/ADR-RES ovarian) | growth (TK-10 renal)
CC(=O)Nc1nc(C)c(C(=O)N/N=C/c2cccn2C)s1 | 43.6% | 103% | 94.5% | 93.7% | 107% | 111% | 89.6% | 98.8% | 100% | 107% | 110% | 101% | 110% | 108% | 141% | -1.21% (active) | 105% | 72.5% | 96% | 
CC(=O)OC1Oc2ccccc2-c2oc(=O)c(-c3cc(=O)oc4cc(O)ccc34)cc21 (configuration not stated) | 87.3% | 86.6% | 95.6% |  | 85.8% | 93.7% | 54.8% | 32.1% | 42.8% | 3.66% (active) | 46.7% | 89.1% | 75.8% | 77.2% | 83.3% | 49.4% | 63.8% | 59.5% | 75.5% | 82.5%
C/C(=N\NC(=O)c1sc(=S)n(C)c1N)c1cc2ccccc2o1 | 74.4% | 64.8% | 72.2% |  | 59.7% | 50% | 33.3% | 51.2% | 35.7% | 42.6% | 42.5% | 69.6% | 74.1% | 61% | 133% | 37.5% | 65% | 61.6% | 49.1% | 56.6%
O=[N+]([O-])C1CC2C=CC1C2 (configuration not stated) | 92.8% | 92.7% | 102% | 80.8% | 106% | 95.1% | 78.2% |  | 96.1% | 92.4% | 111% | 102% | 104% | 99.7% | 102% | 103% | 91.6% | 97.9% | 95.6% | 112%
Cc1ccc2nc3[nH]c(=O)[nH]c(=O)c3c(N)c2c1 | 98% | 59.9% | 72.6% |  | 60.2% | 58% | 115% | 77.7% | 86.6% | 95.6% | 89.8% | 88.5% | 92.9% | 81.7% | 86% | 75.1% | 101% | 79.2% | 97.8% | 78.2%
CC(=O)Nc1nc(C)c(C(=O)NNC=O)s1 | 62.7% | 101% | 98.7% | 100% | 108% | 109% | 104% | 101% | 98.1% | 105% | 118% | 102% | 108% | 118% | 141% | 13% | 98.6% | 77% | 104% | 
COc1ccc(-c2csc(-c3cc(Cl)cc(Cl)c3Cl)n2)cc1 | 96.3% | 80.5% | 91.3% |  | 89.7% | 85.9% | 52.1% | 97.4% | 89% | 88.8% | 93.5% | 29.7% | 109% | 85.2% | 90.5% | 58.3% | 105% | 80.4% | 97.1% | 118%
C(=C\c1nc2ccccc2s1)/c1ccc(N2CCOCC2)s1 | 81.2% | 87.8% | 93.8% |  | 63.4% | 83.3% | 86.4% | 58.2% | 51% | 26.3% | 62.9% | 97.6% | 112% | 72.9% | 98.7% | 100% | 85.8% | 112% | 69.9% | 89.6%
COc1cc(Cn2c(-c3ccccc3)c(Cl)c3c2-c2oncc2CC3)cc(OC)c1 | 75.3% | 90.6% | 92% | -7.99% (active) | 69.2% | 47.3% |  | 9.93% (active) | 5.45% (active) | 0.637% (active) | 58.9% | 92.8% | 96.7% | 76.8% | 97.2% | 16.2% | 45.9% | 52.8% | 47.6% | 104%
O=C1c2cc(Cl)ccc2-c2c(O)cc(Cl)cc21 | 62.3% | 72.1% | 72.2% | 49.6% | 66% | 90.7% | 109% |  | 47.3% | 39.3% | 46.6% | 58.4% | 101% | 66.4% | 94.8% | 74.4% | 80% | 81.5% | 3.18% (active) | 114%
O=[N+]([O-])c1ccc(-c2nc(-c3ccccc3)c(-c3ccccc3)n2-c2ccccc2)cc1 | -38.1% (active) | 34.8% | 43.6% | -6.05% (active) | 19% | 48.1% |  | 1.03% (active) | -44.6% (active) | 4.19% (active) | -20.3% (active) | 26.7% |  | 24.7% | 55.5% | -29.1% (active) | 40.2% | 20.5% | 5.77% (active) | 
CCOC(=O)c1cc2c(n1Cc1cccc(OC)c1)-c1oncc1CC2 | 34.7% | 50.6% | 37.1% | -0.772% (active) | 42.8% | 7.23% (active) |  | 13.1% | 33.1% | 13.3% | 37% | 41.7% | 73% | 69.1% | 29.7% | 19.6% | -16.4% (active) | -15.6% (active) | 6.41% (active) | 53.2%
O=C(/C=C/c1nnc2n(Cc3ccccc3)c(=O)c3c4c(sc3n12)CCCC4)c1ccccc1 | 107% | 92.4% | 96.7% | 80% | 125% | 44.6% | 112% |  | -3.6% (active) |  | 1.69% (active) | 19.3% | 115% | 112% | 108% |  | 68.4% | 110% | 85.8% | 136%
CC1(C)CCc2cc(-c3ccn(S(=O)(=O)c4ccc(Cl)cc4)n3)ccc2O1 | 92.2% | 54.5% | 72.8% | 75.6% | 89.4% | 64.3% |  | 64.2% | 65.4% | 45.5% | 52.1% | 86.6% | 101% |  | 91.3% |  | 84% | 99.5% | 69.3% | 77%
Cc1ccc(S(=O)(=O)N2CCc3ccccc3CC2)cc1 | 80.9% | 22% | 85.3% | 70.2% | 85.5% | 78.7% | 87.4% |  | 80.5% | 84.8% | 42.3% | 79.2% | 94.3% | 44.8% | 96.3% | 104% | 103% | 109% | 69.8% | 74.2%
CCOC(=O)c1sc(NC(=O)c2cc(OC)c(OC)c(OC)c2)nc1C | 30.8% | 99.8% | 92.6% | 75.7% | 105% | 116% | 88.8% | 88.3% | 87.6% | 79% | 83% | 99.3% | 108% | 113% | 152% | -10.1% (active) | 103% | 80.8% | 103% | 
O=C(O)c1cc(C(F)(F)F)cc(C(F)(F)F)c1 | 97.1% | 105% | 104% | 77.8% |  | 99.6% | 84.4% | 102% | 95% | 85.3% | 104% | 106% | 107% | 108% | 112% | 114% | 107% | 109% | 107% | 135%
